# Test results reported in ChEMBL document CHEMBL4513216, “Probing the Open Global Health Chemical Diversity Library for Multistage-Active Starting Points for Next-Generation Antimalarials” (ACS Infect Dis, 2020).
# The whole screen tested about 68,000 compounds, of which about 2,700 (4%) showed an effect of 50% or more. For the sample, strong results were picked, then their nearest neighbours and some compounds at random.
# System: Plasmodium berghei
# Experiment: Screen against P. berghei liver stage (PbLuc), transformed with Luciferase, at 2uM
# Format: functional, HepG2
# Settings: tested at 2 uM
row,SMILES,INHIBITION
1,CCN1CCC(CNCc2c[nH]nc2C(C)(C)C)C1 (stereo not given),37.68%
2,COCCN(C)CC(=O)N1C[C@@H](NC(C)=O)[C@H](c2ccc(OC)cc2)C1,53.13%
3,CCn1c(N)nc2cc(C(=O)N3CCC(N4CCCC4)CC3)cnc21,-12.08%
4,O=C(NCc1cccnc1)[C@@H]1CC[C@@H]2[C@@H](CCN2c2ncccn2)O1,25.5%
5,NC(=O)COc1ccc(CNCc2cc(F)cc(F)c2)cc1,19.7%
6,CN(C)C(=O)CN1CCC2(COCc3cnc(-c4cccnc4)nc32)C1 (stereo not given),-55.8%
7,CN(Cc1ncnn1C)C(=O)CCn1ccc2ccccc21,-2.19%
8,Cc1cccc(C(=O)N2CCO[C@H]3[C@H](OCCN(C)C)CC[C@@H]32)n1,19.98%
9,COCc1nc(C2CC2)nn1-c1cc(Cl)ccc1OC,52.98%
10,Cc1ccc([C@]2(O)CC[C@H]3CN(Cc4cccc(Cl)c4Cl)C[C@H]32)nc1,45.82%
11,O=C(c1ccc2c(c1)OCO2)N1CCCC(Nc2ccc(F)cc2)C1 (stereo not given),47.67%
12,O=C(Nc1ccccc1F)N1CCN(Cc2noc(C3CC3)n2)CC1,11.1%
13,CCC(C)(C)NC(=O)Cn1nnc(CN(C)C(=O)c2ccccc2)n1,2.49%
14,CC(C)Oc1ncnc2c1CCN(Cc1ccco1)CC2,27.44%
15,c1csc(CN2Cc3nccn3CC(Cn3cncn3)C2)c1 (stereo not given),54.62%
16,CC(C)(C)n1ncc2c(=O)[nH]c(N3CCN(CCO)CC3)nc21,40.47%
17,Cc1cccc(C(=O)N2CCCCC2c2ccc(CN(C)C)cc2)n1 (stereo not given),-32.59%
18,Fc1cccc(CN2CCOCC3(CCN(C4CCOCC4)C3)C2)c1 (stereo not given),30.29%
19,COc1c(C(=O)NCc2cccnc2)nnn1Cc1ccc(C)cc1,-19.47%
20,CCCn1nccc1NC(=O)CN1CCc2c(nc(C3CC3)n2C)C1,49.6%
21,O=C(C1CCCO1)N1CCC2(CC1)COCCN(Cc1ccncc1)C2 (stereo not given),-66.98%
22,COCCC1(CNC(=O)NCC2CCC2)CCC1,29.43%

row,SMILES,INHIBITION
1,CC(C)n1cc(C(=O)NCCN(C)C)c2n[nH]c(=O)c-2c1,9.1%
2,CN(C)C(=O)c1cccc(CN2CCOC(Cn3cccn3)C2)c1 (stereo not given),-21.39%
3,c1cnc(N2CCCC(c3cc4cccnc4[nH]3)C2)nc1 (stereo not given),14.47%
4,COCCCNC(=O)CN(C)C(C)c1nc(C(C)C)no1 (stereo not given),60.79%
5,CC(c1ccco1)N(C)C(=O)NCCOc1ccc(C#N)cc1 (stereo not given),-6.73%
6,O=c1c2cnc(N3CCCCC3)nc2ccn1Cc1ccco1,-77.67%
7,c1cncc(C2COC3(CCN(Cc4ccsc4)CC3)C2)c1 (stereo not given),32.85%
8,c1csc(CN2CC(c3nc(-c4cnccn4)no3)C2)c1,26.54%
9,COCCN1C[C@@H]2CC[C@H]1CN(Cc1ccc3ccccc3n1)C2,50.32%
10,CCCS(=O)(=O)N1CCC2(CC1)CC(=O)N(Cc1cc(F)cc(F)c1)C2,8.76%
11,COC(=O)CC(NC(=O)c1ccccc1OC)c1cccs1 (stereo not given),53.58%
12,Cc1ccc(S(=O)(=O)NC(=O)C2(c3ccc(F)cc3)CCC2)c(C)c1,-2.2%
13,O=S(=O)(N1CCC(n2cccc2)CC1)N1CCCC1c1ccco1 (stereo not given),50.59%
14,Cc1nc2n(n1)CC(Nc1nc(C(F)(F)F)nc3ccccc13)CC2 (stereo not given),19.12%
15,CN(Cc1noc(C2CC2)n1)C1CCN(CCn2cccn2)C1 (stereo not given),10.1%
16,Cc1cc(CN2CCc3nc(-c4ccncc4)nc(O)c3CC2)c(C)s1,17.72%
17,CCc1cnc(CN(C(C)=O)C2CCN(Cc3nccn3C)C2)o1 (stereo not given),10.22%
18,Cc1noc(C)c1C(=O)N1CCCC1(C)C(=O)NC1CCCC1 (stereo not given),11.32%
19,Cc1nnc(NC(=O)CN2CCc3c(nc(C(C)C)n3C)C2)s1,22.63%
20,Cc1nnc2n1CCN(CC(=O)N1CCc3ccccc3C1)C2,36.64%
21,Cc1nc(CC(=O)N2CCCC2Cn2cccn2)cs1 (stereo not given),34.53%
22,CC(C)N1CCC(CC(=O)NCc2cc(O)ncn2)CC1,12.17%

row,SMILES,INHIBITION
1,N#CCCN(CCC#N)C(=O)CN(C1CC1)C1CCc2ccccc21 (stereo not given),12.84%
2,CCSc1ccc(C(=O)N2CCC3(CCC(=O)N(C)C3)CC2)s1,-12.89%
3,CCc1ccc(S(=O)(=O)N2CCCn3ncnc32)s1,13.38%
4,CCc1ccc(O)c(C(=O)N2CCN(CC(=O)N(C)C)CC2)c1,55.26%
5,Cc1noc2nc(C3CCCN(Cc4ccncc4)C3)cc(C(F)F)c12 (stereo not given),63.66%
6,CN1CCN2C(=O)N(C3CCOCC3)C[C@H]2C1,52.36%
7,Cc1cccc(=O)n1CCC(=O)N1CC[C@@](O)(C2CCC2)[C@H](C)C1,-11.55%
8,CCOC(=O)[C@@H]1[C@@H](c2ccccc2)CN2CCN(C(C)=O)C[C@H]12,40.13%
9,CSCCNC(=O)C1CCC(=O)N(C2CCCC2)C1 (stereo not given),21.24%
10,CCn1ccnc1CNCC(c1ccc(C)s1)N1CCOCC1 (stereo not given),76.65%
11,NCCO[C@H]1C[C@@H](O)C12CCN(Cc1c(F)cccc1F)CC2,2.9%
12,Cc1cnn(CCNCc2nc(-c3ccccn3)no2)c1,13.36%
13,CN1CCN2C(=O)N(C3CCCCC3)C[C@H]2C1,-22.32%
14,CC(NC(=O)N1CCN(c2ccccc2)CC1)c1nncn1C (stereo not given),50.72%
15,Cc1nc(C2CCCN(C(=O)C3=NN(C(C)C)C(=O)CC3)C2)no1 (stereo not given),21.24%
16,CCn1c(C)nnc1CN(C)C1CCN(Cc2nnc(C3CC3)o2)C1 (stereo not given),12.75%
17,O=S(=O)(NCC1CCN(c2cnccn2)CC1)c1ccc(F)c(Cl)c1,20.8%
18,CCN(CC)S(=O)(=O)N1C[C@@H](c2ccccc2)[C@H]2[C@H]1CCCCCN2C,20.71%
19,Cc1cccc2c1nc(COCC(=O)O)n2-c1cnc(N)cn1,-15.37%
20,c1cnc(N2CCN(CCn3ccnc3-c3ccncc3)CC2)nc1,36.79%
21,O=C(CN1CCOC1=O)N1CCC2(CCc3ccccc32)CC1,55.36%
